Hits are enriched below; roughly 3.8% of the tested compounds scored in any of these assays.
PrPC surface inh – inhibitors of human cell surface prion protein PrPC. TR-FRET read-out. inhibition, % at 13.8 µM. 0.43% of 370,000 active. AID 720596; in the data active = inhibition above about 24%; also: 0% = median of the test wells and 100% = reference compound wells
Mtb FBA inh – inhibitors of M. tuberculosis fructose-bisphosphate aldolase | purified M. tuberculosis FBA, fluorescence read-out | inhibition, % at 1 µM | 2.3% of 360,000 active | AID 588726;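 also: 0% = vehicle and 100% = reference inhibitor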
Target sequence (P9WQA3 whole entry, looked up): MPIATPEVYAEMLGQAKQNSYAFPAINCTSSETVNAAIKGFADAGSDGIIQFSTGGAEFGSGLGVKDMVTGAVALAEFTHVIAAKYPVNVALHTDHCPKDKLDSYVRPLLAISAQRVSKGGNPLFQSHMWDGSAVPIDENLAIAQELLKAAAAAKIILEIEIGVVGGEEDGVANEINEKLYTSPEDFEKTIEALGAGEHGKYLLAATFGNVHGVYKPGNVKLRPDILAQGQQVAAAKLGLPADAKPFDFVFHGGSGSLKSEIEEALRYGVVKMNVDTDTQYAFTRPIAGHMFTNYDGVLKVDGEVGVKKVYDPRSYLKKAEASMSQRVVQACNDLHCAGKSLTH
Y pestis TopoI – inhibitors of Yersinia pestis topoisomerase I | AID 504884 | activity, % at 10 µM | 0.064% of 360,000 active | Y. pestis Topo-I cleavage product accumulation, plate reader; in the data active = activity above about 50%, passing the limit was not always enough
PrP 5UTR inh – suppresses PrP 5' UTR mRNA reporter expression; cell-based PrP 5' UTR mRNA reporter, plate reader; 0.35% of 340,000 active; inhibition, % (no concentration beside the values); in the data active = inhibition above about 52%; also: 0 = median of the neutral control wells
Mtb hypoxia rep – Mtb hypoxia fluorescent reporter inhibition. M. tuberculosis hypoxia-regulated fluorescent reporter, fluorescence. fluorescence inhibition, % (concentration not given with the values). 0.1% of 300,000 active. AID 1159583; in the data active = fluorescence inhibition mostly above about 23%, no sharp cut-off; inactive = mostly below about 17%
GDH-TPI counter-1 – GDH-TPI coupled enzyme inhibition counter-screen; 1.2% of 360,000 active; inhibition, % at 4.8 µM; AID 588335; GDH-TPI coupled enzyme counterscreen, NADH absorbance; in the data active = inhibition above about 30%;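 also: 0% = DMSO wells and 100% = wells lacking the enzyme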
Mtb FBA confirm – Mtb FBA inhibition, confirmed. inhibition, % at 1 µM. purified M. tuberculosis FBA, fluorescence read-out. shares compounds with Mtb FBA inh. AID 651616. 78% of 5,600 active;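 also: 0% = vehicle wells and 100% = reference inhibitor wells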
GDH-TPI counter-2 – counter-screen for M. tuberculosis FBA inhibitors: GDH-TPI coupled enzyme inhibition. shares compounds with Mtb FBA inh. GDH-TPI coupled enzyme counterscreen, fluorescence. inhibition, % at 1 µM. 81% of 5,600 active. AID 652141; in the data active = inhibition above about 10%
GDH-TPI DR – counter-screen for M. tuberculosis FBA inhibitors: GDH-TPI dose response; 79% of 170 active; IC50, µM; shares compounds with Mtb FBA inh; GDH-TPI coupled enzyme assay, fluorescence, artifact counterscreen; call rule not given here
The depositor's hits bear a star; . = no result given; + = active, no number. Rule as the data show it, unless noted: active = inhibition above about 27%; inactive = the rest.

SMILES | PrPC surface inh | Mtb FBA inh | Y pestis TopoI | PrP 5UTR inh | Mtb hypoxia rep | GDH-TPI counter-1 | Mtb FBA confirm | GDH-TPI counter-2 | others
Cc1cc(OCC(=O)N2CCC(O)CC2)c2c(C)cc(=O)oc2c1 | . | 100* | 0 | 1 | 6 | 4 | 142* | 105*
COc1cc(C=NNc2nncc3ccccc23)cc(OC)c1OC | . | . | . | . | 0 | . | . | .
CN1C(=O)c2ccc(NC(=O)CCS(=O)(=O)c3ccccc3)cc2C1=O | 4 | 35* | -2 | 5 | 8 | 4 | 83* | 61*
N#Cc1nc(Cc2cccc3ccccc23)oc1NCCN1CCCCC1 | -1 | 3 | 4 | -14 | 0 | 7 | . | .
CN(C)C=NC1=C(C#N)C(c2ccc(Br)cc2)c2ccc3ccccc3c2O1 (stereo unspecified) | . | . | . | . | 13 | . | . | .
CC(=O)Nc1sc2c(c1-c1nc3ccccc3s1)CN(C(C)C)C2 | 11 | . | . | . | . | . | . | .
CCc1nccc2c1[nH]c1ccccc12 | -2 | 81* | 0 | -19 | . | 8 | + | 161*
COC(=O)C1CC1C(NC(=O)c1cc(C)on1)c1ccccc1 (stereo unspecified) | . | . | . | . | 8 | . | . | .
COc1cc(C=NNC(=O)c2sc3ccccc3c2Cl)ccc1OC(=O)c1ccc([N+](=O)[O-])cc1 | . | . | . | . | 7 | . | . | .
CCCCOc1ccc(C(=O)NCCc2cccs2)cc1 | . | -2 | 1 | -35 | 2 | 2 | . | .
CSCC[C@H](NC(=O)c1ccc2ccccc2c1)C(=O)N1CCC2(CC1)NCCc1[nH]cnc12 | -9 | 0 | 5 | -27 | 8 | -4 | . | .
O=C(c1ccccc1)N1CCN(c2ccc(N3CCOCC3)nn2)CC1 | -6 | 32* | 2 | -8 | 3 | 1 | 28* | 30*
O=c1[nH]c(NCCO)c(N=Cc2ccccc2)c(=O)[nH]1 | 2 | 85* | 2 | -16 | 9 | 0 | 108* | 94*
COCCNC(=O)c1c(N)n(Cc2ccco2)c2nc3ccccc3nc12 | -10 | 83* | 5 | -23 | 1 | 18 | 76* | 67*
Cc1nc2c(cc1N)nc(C)n2Cc1ccccc1 | 2 | 99* | 2 | -12 | -1 | 0 | 20 | 3 | GDH-TPI DR=1.2*
COc1ccc(CN2C(CC(C)=O)c3ccc(C=CC(C)=O)cc3S2(=O)=O)cc1 (stereo unspecified) | . | . | . | . | 12 | . | . | .
COC(=O)c1ccc(-c2nc3ccc(C)cc3o2)cc1 | -6 | 32* | -1 | -87 | 2 | 10 | 147* | 124*
COc1ccc(O)c(C=NNC(=S)NCCc2ccccc2)c1 | . | . | . | . | 12 | . | . | .
COc1ccc(C2CC(c3ccc(OC)c(OC)c3)=NN2C(=O)c2ccccc2)cc1 (stereo unspecified) | 12 | -3 | 3 | -7 | -3 | 11 | . | .
CCc1n[nH]c(=S)n1N=Cc1ccccn1 | . | . | . | . | 15 | . | . | .
CCC(CO)Nc1ncnc2c1cnn2-c1ccc(OC)cc1 (stereo unspecified) | -3 | 30* | 4 | -32 | 10 | -3 | 63* | 52*
CC(=NNC(=O)c1sc(=S)n(C)c1C)c1ccccc1 | . | . | . | . | 6 | . | . | .
COc1ccc(-c2coc3cc(O)ccc3c2=O)cc1 | 10 | 35* | -4 | -29 | 3 | 22 | 121* | 94*
N#Cc1ccc(-c2csc(NC(=O)C3CC3)n2)cc1 | -6 | 50* | -2 | -10 | 12 | 5 | 91* | 71*
CCCOc1ccccc1/C=C1\SC(N2CCCCC2)=NC1=O | 1 | 2 | 2 | -14 | 4 | 15 | . | .
SMILES | PrPC surface inh | Mtb FBA inh | Y pestis TopoI | PrP 5UTR inh | Mtb hypoxia rep | GDH-TPI counter-1 | Mtb FBA confirm | GDH-TPI counter-2 | others
O=C(CNc1ccc2c(c1)OCO2)NN=Cc1cn(Cc2ccccc2)c2ccccc12 | . | . | . | . | 0 | . | . | .
O=C1c2cccc3cccc(c23)C(=O)N1CC1CCCO1 (stereo unspecified) | -26 | 31* | 3 | -13 | 5 | 10 | 52* | 28*
COC(=O)[C@@]12CCCN1[C@H](c1ccc(-c3ccc(OC)cc3)c(OC)c1)[C@@H]1C(=O)N(C)C(=O)[C@@H]12 | -1 | 29* | 12 | 4 | . | 11 | + | +
COc1cccc(-c2nc(-c3ccc4c(c3)-c3ccccc3S4(=O)=O)c(-c3ccccc3)[nH]2)c1OC | 11 | 31* | 3 | 15 | -2 | 19 | -3 | -3
CCc1ccc(OCC(=O)NN=Cc2cc([N+](=O)[O-])ccc2N2CCCCCC2)cc1 | . | . | . | . | 6 | . | . | .
COc1ccc(-c2[nH]c(-c3cccc(OC)c3)nc2SCC(=O)NC2CCCC2)cc1 | 5 | 40* | -5 | -43 | 1 | 9 | 124* | 100*
CN1CCN(N=Cc2ccc(C#N)cc2)CC1 | . | . | . | . | 9 | . | . | .
COC(=O)c1cc(-c2c(C)oc3cc(O)ccc3c2=O)c(C)o1 | 0 | 76* | 2 | -19 | 4 | 29 | 29* | 32*
Cc1ccc(OCCn2cnc3cc([N+](=O)[O-])ccc3c2=O)cc1 | -9 | 3 | 2 | -36 | -11 | 0 | . | .
Cc1cc(=O)oc2cc(OCC(=O)NCc3ccco3)ccc12 | 1 | 10 | -7 | -2 | 5 | 8 | . | .
COC(=O)[C@@]1(Cc2ccc(OC)cc2)C2c3cc(C(=O)N4CCCC4)n(CC(O)CO)c3CC2CN1C(=O)c1ccccc1 (stereo partly specified) | . | . | . | . | 3 | . | . | .
CCOC(=O)N1CCN(C(=O)c2cccn3c(=O)c4sccc4nc23)CC1 | -14 | 66* | -3 | 1 | 6 | 53* | 9 | -6
O=C(NC1CCCCC1)c1ccc2[nH]c(=O)c(=O)[nH]c2c1 | -6 | 41* | -3 | 0 | 7 | 11 | 15 | 8 | GDH-TPI DR=4.3*
O=c1cc(-c2ccccc2)nc2cc(-c3ccc(F)cc3)[nH]n12 | 2 | 44* | -9 | -15 | -1 | 3 | 0 | -3
CCn1c(C(C)NC(=O)c2ccc(Cl)cc2)n[nH]c1=S (stereo unspecified) | -3 | 40* | -8 | -33 | 12 | -3 | 107* | 86*
COCCNC(=O)CSc1ccc(-c2nc3ccccc3[nH]2)cn1 | 6 | 31* | -7 | -22 | -10 | 31* | 2 | -4
COC(=O)C1=CN(C)C=C(C(=O)OC)C1c1ccsc1 | -4 | 70* | -7 | 8 | 6 | 3 | 116* | 118*
COc1ccc(CNC(=O)C[C@H]2C[C@H](C(=O)N3CCOCC3)[C@@]3(C)c4[nH]c5cc(-c6ccco6)ccc5c4CCN3C2=O)cc1OC | -5 | 36* | 41 | -10 | -4 | 1 | + | +
CC1(C)CC[C@]2(C(=O)OC3OC(CO)C(O)C(O)C3O)CC[C@]3(C)C(=CCC4[C@@]5(C)CCC(OC6OC(C(=O)O)C(OC7OCC(O)C(O)C7O)C(O)C6O)C(C)(C)C5CC[C@]43C)C2C1 (stereo partly specified) | . | . | . | . | -1 | . | . | .
CC(C)N(C(=O)COC(=O)c1cc(Cl)cc(Cl)c1N)C(C)C | -2 | 80* | 6 | -12 | 3 | 1 | 6 | 3
